The source of these data is PubChem BioAssay (NCI).

Compounds without any hit were thinned out: in the full panel of roughly 83,000, 20% have a hit.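 96-well plates, one dose, 48 hours. Percent growth reported; active if below 10.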 A number with no mark means an inactive call. Activity calls are given as the source filed them.

Some test systems named below: HCT-15 colon; HT29 colon; SNB-75 CNS; SNB-19 CNS; U251 CNS; PC-3 prostate; SK-MEL-5 melanoma; UACC-62 melanoma; LOX IMVI melanoma; SK-MEL-28 melanoma; SK-MEL-2 melanoma; EKVX NSCLC; SN12C renal; UO-31 renal; TK-10 renal; ACHN renal; CAKI-1 renal; A498 renal; CCRF-CEM leukemia; MOLT-4 leukemia.
Holding throughout (assay): NCI-60 one-dose screen, 48 h (100 = growth as untreated, 0 = no growth, -100 = all killed)
Holding throughout (conditions): 10 µM unless noted

As to `c1cc(NCCCCN2CCOCC2)c2ccc3c(ccc4c(NCCN5CCOCC5)ccnc43)c2n1`, the growth was 70.7% in the experiment with HCT-15 colon; 83.1% with HT29 colon; 86.8% in the experiment on SNB-75 CNS; 68.2% in the experiment on SNB-19 CNS; 92.4% in the experiment with U251 CNS; 57.2% with PC-3 prostate. Further, the growth with SK-MEL-5 melanoma was 98.7%; with UACC-62 melanoma, 98.9%; in the experiment on LOX IMVI melanoma, 45.9%; in the experiment on SK-MEL-28 melanoma it was 94%; in the experiment on SK-MEL-2 melanoma, 99.2%; in the experiment with EKVX NSCLC it was 94.8%. For the same compound, the growth in the experiment on SN12C renal was 64.8%; in the experiment on UO-31 renal, 64.7%; in the experiment with TK-10 renal it was 143%; in the experiment with ACHN renal it was 60.2%; in the experiment with CAKI-1 renal, 64.2%; in the experiment with A498 renal, 86.1%. In addition, the growth is 36.9% in the experiment on CCRF-CEM leukemia and 43.2% in the experiment on MOLT-4 leukemia.

For `CCNC(=O)Nc1ncccc1OCc1ccc(F)cc1`, the growth in the experiment with HCT-15 colon was 99.7%; in the experiment with HT29 colon, 95.5%; with SNB-75 CNS, 102%; in the experiment on SNB-19 CNS it was 102%; with U251 CNS, 96.8%; in the experiment on PC-3 prostate, 103%. The growth in the experiment on SK-MEL-5 melanoma is 101%; in the experiment on UACC-62 melanoma it was 94.6%; with LOX IMVI melanoma it was 94.6%; in the experiment with SK-MEL-28 melanoma it was 113%; with SK-MEL-2 melanoma it was 99.8%; with EKVX NSCLC, 102%. The growth is 107% with SN12C renal; 93.7% in the experiment on UO-31 renal; 92.8% with TK-10 renal; 108% in the experiment with ACHN renal; 90.1% with CAKI-1 renal; 88.3% in the experiment on A498 renal. The growth is 101% in the experiment on CCRF-CEM leukemia and 98% with MOLT-4 leukemia.

As to `CC1(C)C(N)=Nc2cc(OCCCCN3Cc4ccccc4C3)c(OCC3CC3)cc21`, the growth with HCT-15 colon was 36.2%; with HT29 colon it was 27.6%; with SNB-75 CNS, 78.9%; in the experiment on SNB-19 CNS, 81.9%; with U251 CNS, 56.3%; in the experiment on PC-3 prostate it was 98.5%. The growth in the experiment with SK-MEL-5 melanoma is 57.7%; in the experiment with UACC-62 melanoma, 82.7%; in the experiment with LOX IMVI melanoma, 26.4%; in the experiment on SK-MEL-28 melanoma it was 54.4%; in the experiment with SK-MEL-2 melanoma, 110%; in the experiment on EKVX NSCLC it was 78.6%. Moreover, the growth in the experiment on SN12C renal is 81.9%; in the experiment with UO-31 renal it was 60.5%; with TK-10 renal it was 86.9%; in the experiment with ACHN renal, 87.8%; in the experiment on CAKI-1 renal, 56.3%; with A498 renal it was 109%. Moreover, the growth with CCRF-CEM leukemia is 99.4%; in the experiment on MOLT-4 leukemia, 101%.

In the case of `CN(C)CCN1C(=O)c2c(c3c4ccccc4n4c3c3c2c2ccccc2n3C2CC(O)C(O)C4(C)O2)C1=O` (stereo not given), the growth in the experiment with HCT-15 colon is 15.5%; with HT29 colon, 6.62% (active); with SNB-75 CNS, 23.3%; in the experiment with SNB-19 CNS, 17.1%; in the experiment with U251 CNS, 17.9%; in the experiment on PC-3 prostate, 30.2%. The growth in the experiment on SK-MEL-5 melanoma was 34.4%; with UACC-62 melanoma it was 21.8%; in the experiment with LOX IMVI melanoma it was 1.87% (active); in the experiment on SK-MEL-28 melanoma, 64.5%; in the experiment on SK-MEL-2 melanoma, 32.6%; in the experiment on EKVX NSCLC, 46.8%. The growth was 22.1% in the experiment with SN12C renal; 24.1% in the experiment with UO-31 renal; 24.6% with TK-10 renal; -12.6% (active) in the experiment on ACHN renal; 19.6% in the experiment with CAKI-1 renal; 32% with A498 renal. Further, the growth with CCRF-CEM leukemia was 31.1%; in the experiment with MOLT-4 leukemia, 0.948% (active).

Consider `COc1ccc(Nc2ncnc3ccc(-c4cncc(NS(C)(=O)=O)c4)cc23)cc1Cl`, for which the growth with HCT-15 colon is 63.3%; in the experiment on HT29 colon it was 23.1%; in the experiment with SNB-75 CNS it was 26.7%; in the experiment with SNB-19 CNS it was 42.2%; with U251 CNS it was 12%; in the experiment on PC-3 prostate, 30%. Besides, the growth with SK-MEL-5 melanoma was -60.5% (active); in the experiment with UACC-62 melanoma, 31.8%; in the experiment on LOX IMVI melanoma, 15.7%; with SK-MEL-28 melanoma it was 42.4%; with SK-MEL-2 melanoma, -4.48% (active); in the experiment with EKVX NSCLC, 67.3%. Besides, the growth was 38% with SN12C renal; 50.1% with UO-31 renal; 18.2% in the experiment on TK-10 renal; 80.4% in the experiment on ACHN renal; 79.8% with CAKI-1 renal; 7.85% (active) with A498 renal. The values for the growth in the experiment on CCRF-CEM leukemia and with MOLT-4 leukemia were 6.14% (active) and -27.6% (active), respectively.

On to `Cc1ccc(/C=C/c2c(C(=O)/C=C/c3ccccc3)c(C)nc3ccccc23)cc1`, for which the growth with HCT-15 colon is -24.6% (active); in the experiment with HT29 colon, 0.173% (active); with SNB-75 CNS, 29%; in the experiment on SNB-19 CNS, 15.7%; with U251 CNS, -5.93% (active); in the experiment with PC-3 prostate, 31.3%. The growth in the experiment with SK-MEL-5 melanoma was 32.3%; in the experiment on UACC-62 melanoma, 29.2%; with LOX IMVI melanoma it was -79.4% (active); in the experiment with SK-MEL-28 melanoma, 24.3%; with SK-MEL-2 melanoma it was 2.34% (active); in the experiment with EKVX NSCLC, 46.5%. Also, the growth in the experiment with SN12C renal is 36.9%; with UO-31 renal, 18.4%; in the experiment on TK-10 renal it was 29.3%; in the experiment with ACHN renal, 8.19% (active); in the experiment with CAKI-1 renal, 22.3%; in the experiment with A498 renal, 59.3%. Also, the growth with CCRF-CEM leukemia was 5.43% (active); in the experiment on MOLT-4 leukemia, 6.13% (active).

`CN1Cn2c(ccc2C(F)(F)F)C(=O)CS1(=O)=O`: the growth in the experiment with HCT-15 colon is 105%; in the experiment with HT29 colon, 105%; in the experiment on SNB-75 CNS, 79.1%; in the experiment with SNB-19 CNS, 105%; in the experiment on U251 CNS, 101%; with PC-3 prostate, 105%. In addition, the growth with SK-MEL-5 melanoma was 103%; with UACC-62 melanoma, 99.4%; in the experiment with LOX IMVI melanoma it was 99.2%; in the experiment on SK-MEL-28 melanoma it was 105%; in the experiment on SK-MEL-2 melanoma, 105%; in the experiment with EKVX NSCLC, 99.2%. For the same compound, the growth with SN12C renal is 104%; in the experiment on UO-31 renal, 82.9%; with TK-10 renal, 103%; with ACHN renal, 99.4%; in the experiment with CAKI-1 renal it was 94.1%; with A498 renal, 96.1%. For the same compound, the growth was 105% with CCRF-CEM leukemia and 101% with MOLT-4 leukemia.
